# Assay results from paper PMC4336329 (PLoS ONE, 2015).
# Hit rate of the full screen: of about 310,000 compounds, about 14,000 (4.5%) showed an effect of 50% or more. Effects have a minus sign here. What follows is part of a selection rich in strong results, with near analogues and random picks from the rest.
# Target: human ether-à-go-go-related gene (hERG) potassium channel (human, UniProt Q12809)
# Assay: primary screen, population patch clamp on CHO cells stably expressing hERG; higher = less effect of the substance
# 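Note: peak tail current of the secondary pulse compared with the same well before compound.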
# Sequence of human ether-à-go-go-related gene (hERG) potassium channel (Q12809 whole entry, looked up): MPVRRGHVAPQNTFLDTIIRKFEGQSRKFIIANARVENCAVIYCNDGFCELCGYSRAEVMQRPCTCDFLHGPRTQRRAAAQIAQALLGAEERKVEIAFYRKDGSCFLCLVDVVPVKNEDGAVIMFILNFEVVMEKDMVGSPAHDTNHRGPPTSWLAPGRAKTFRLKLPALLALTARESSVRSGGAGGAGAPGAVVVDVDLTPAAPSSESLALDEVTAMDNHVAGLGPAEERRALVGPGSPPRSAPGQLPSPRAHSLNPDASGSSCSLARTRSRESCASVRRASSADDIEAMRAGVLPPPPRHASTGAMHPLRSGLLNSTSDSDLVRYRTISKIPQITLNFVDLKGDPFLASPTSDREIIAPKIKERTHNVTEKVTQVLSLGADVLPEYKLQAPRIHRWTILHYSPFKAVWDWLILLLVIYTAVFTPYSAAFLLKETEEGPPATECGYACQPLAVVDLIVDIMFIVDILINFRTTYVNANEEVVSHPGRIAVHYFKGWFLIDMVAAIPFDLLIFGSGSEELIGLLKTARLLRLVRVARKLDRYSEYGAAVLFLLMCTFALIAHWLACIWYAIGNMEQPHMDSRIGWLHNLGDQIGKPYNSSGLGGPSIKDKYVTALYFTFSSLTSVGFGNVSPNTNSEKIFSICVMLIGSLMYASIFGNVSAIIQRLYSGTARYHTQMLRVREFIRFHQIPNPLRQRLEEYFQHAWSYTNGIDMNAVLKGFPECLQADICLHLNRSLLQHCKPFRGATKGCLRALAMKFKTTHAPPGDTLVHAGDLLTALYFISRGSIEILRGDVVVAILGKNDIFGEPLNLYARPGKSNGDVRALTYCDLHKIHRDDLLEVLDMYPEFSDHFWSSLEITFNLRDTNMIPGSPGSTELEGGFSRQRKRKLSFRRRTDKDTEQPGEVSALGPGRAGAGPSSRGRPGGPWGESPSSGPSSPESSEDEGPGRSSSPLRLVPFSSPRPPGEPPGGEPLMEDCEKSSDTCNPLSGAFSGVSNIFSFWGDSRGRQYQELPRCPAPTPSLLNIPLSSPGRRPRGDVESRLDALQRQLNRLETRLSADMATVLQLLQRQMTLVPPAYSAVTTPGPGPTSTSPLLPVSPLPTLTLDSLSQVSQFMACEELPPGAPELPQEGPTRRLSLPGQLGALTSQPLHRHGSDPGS
row,SMILES,"hERG current change (%, negative = inhibition) at 10uM"
1,CC(=O)Oc1c(Cl)c(N2CCOCC2)c(OC(C)=O)c2ccccc12,-25.2%
2,Cc1ccc(OCC(=O)N2CCN(c3nnc(-c4ccc(C)cc4)c4ccccc34)CC2)cc1,-49.3%
3,COc1ccccc1C(=O)NCCC(=O)N1CCN(c2cccc(C(F)(F)F)c2)CC1,-21.7%
4,O=C(c1cccn2c(=O)c3cc(Cl)ccc3nc12)N1CCOCC1,-52.9%
5,Cc1ccc(N(C)S(=O)(=O)c2csc(C(N)=O)c2)cc1C,-14.8%
6,Cc1noc(NS(=O)(=O)c2ccc(NC(=O)CSc3nc4ccccc4s3)cc2)c1C,-2.99%
7,Brc1ccc(-c2csc(Nc3nc(-c4ccc(Br)cc4)cs3)n2)cc1,15%
8,COc1cccc(NC(=O)NC2CCN(Cc3nnnn3Cc3ccc(F)cc3)CC2)c1,-53.2%
9,CN(C)c1cc(C(F)(F)F)nc(-c2ccccn2)n1,-0.728%
10,CC(=O)Nc1ccc(/C(C)=N/NC(=O)CN(c2ccccc2Br)S(C)(=O)=O)cc1,-4.13%
11,COc1ccc(-n2cc(CNC3CCN(C)CC3)c(-c3cccc(F)c3)n2)cc1,-77.5%
12,CC1CN(C(=O)c2cccc(S(=O)(=O)N3CCN(c4ccc(F)cc4)CC3)c2)CC(C)O1 (stereo not shown),-45.4%
13,O=C1CC(c2ccccc2)CC2=C1C=Nc1ccccc1N2 (stereo not shown),-61%
14,CCC(C)C1Nc2ccc(C(=O)NCCc3ccc(OC)c(OC)c3)cc2NC1=O (stereo not shown),20.4%
15,Cc1cccc(C(=O)N[C@H](C(=O)Nc2nc3ccccc3[nH]2)C(C)C)c1,3.32%
16,COc1ccccc1NC(CC(=O)c1ccccc1)C(=O)OCC(=O)c1ccc(Br)cc1 (stereo not shown),-3.81%
17,Cc1ccc(CSc2nc3ccccc3c(=O)n2CCCC(=O)NCc2ccco2)cc1,-2.71%
18,COc1nccc(C(F)(F)F)c1C(=O)NC(=O)Nc1ccccc1,-8.51%
19,O=C(CSc1ccc2nnc(-c3cccnc3)n2n1)c1ccccc1,-70%
20,O=C(Nc1ccc2c(c1)OCCO2)C1CCCN(S(=O)(=O)Cc2ccccc2)C1 (stereo not shown),-11%
21,COc1ccc(S(=O)(=O)N2CCN(C(=O)c3cc(-c4ccc(Br)cc4)n[nH]3)CC2)cc1OC,-13.5%
22,COc1ccccc1CNC(=O)C1CCN(c2nc3ccccc3o2)CC1,-9.09%

row,SMILES,"hERG current change (%, negative = inhibition) at 10uM"
1,O=C(COC(=O)CNS(=O)(=O)c1ccc(F)c(F)c1F)NC1CCCC1,4.16%
2,COc1cccc(-c2cccc(NC(=O)C3CCN(Cc4ccc(C)o4)CC3)c2)c1,-39.4%
3,O=C1CC(c2ccc(F)cc2)CC2=C1C(c1ccc([N+](=O)[O-])o1)Nc1ccccc1N2 (stereo not shown),-47.3%
4,O=C(NCC1CCCN(C2Cc3ccccc3C2)C1)c1cccs1 (stereo not shown),-40.7%
5,Cc1sc2nc(CSc3ccccc3)nc(NCCN(C)C)c2c1C,-72.2%
6,COc1ccc2c(c1)CCc1sc(NC(=O)c3ccc(C)cc3)nc1-2,10.9%
7,Cc1ccc(S(=O)(=O)NCC(c2ccccc2)N2CCCCC2)cc1 (stereo not shown),1.79%
8,O=C(Nc1cc(C(F)(F)F)ccc1N1CCOCC1)c1cnccn1,-2.15%
9,COc1ccc(C(=O)COC(=O)c2cc(C)no2)c(OC)c1,12%
10,CCc1ccc(N(C(=O)c2csnn2)C(C(=O)NC2CCCC2)c2cccnc2)cc1 (stereo not shown),-24.9%
11,COc1ccc(OC)c(CN2CCN(C(=O)CNC(=O)c3ccc(C(C)(C)C)cc3)CC2)c1,-53.9%
12,COc1ccc(C(=O)Nc2cccc(-c3nnc(-c4ccco4)o3)c2)cc1,-37.4%
13,COc1ccccc1C(=O)NCCCNc1ccc([N+](=O)[O-])cc1,-19.2%
14,CCN1CCN(C(=O)Cn2ncc3c2-c2ccccc2OC3)CC1,-10.1%
15,COc1ccccc1C(=O)Nc1ccccc1N1CCCCC1,-22.4%
16,O=C(C(Cc1ccccc1)n1cccc1)N1CCCCCC1 (stereo not shown),12.1%
17,CC(C)c1ccc(CN2CCN(C(=O)CSc3nnnn3C3CC3)CC2)cc1,-28.1%
18,Cc1nn(CCC(=O)Nc2cccc(C#N)c2)c(C)c1S(=O)(=O)N1CCCCC1,-1.67%
19,Cc1ccc(-n2nc3c(N4CCC(C(=O)N5CCN(C)CC5)CC4)nnc(C)c3c2C)cc1,11.9%
20,O=C(CSc1nnc(-c2cccnc2)n1Cc1ccco1)c1ccc(Cl)c(Cl)c1,-45.2%
21,CCn1nnnc1SCC(=O)Nc1cc(OC)cc(OC)c1,11.8%
22,CCN1CCN(Cc2nc3c(c(=O)[nH]c(=O)n3C)n2Cc2ccccc2Cl)CC1,14.8%

row,SMILES,"hERG current change (%, negative = inhibition) at 10uM"
1,COc1ccc(O)c2c(=O)c3c(OC)cc4c(c3oc12)C1C=COC1O4 (stereo not shown),4.03%
2,CCOc1ccc(NC(=NCc2ccc3c(c2)OCO3)SC2CC(=O)N(c3ccc(OCC)cc3)C2=O)cc1 (stereo not shown),-1.29%
3,Fc1cccc(-c2cc3nc4c(c(NCc5ccco5)n3n2)CCCC4)c1,-33.2%
4,O=C(c1cccc2ccccc12)N1CCN=C1SCc1ccc([N+](=O)[O-])cc1,-10.7%
5,O=C(N/N=C/c1ccccn1)c1ccccc1,2.75%
6,COc1ccc(CCNC(=O)C2Cc3ccccc3C(=O)O2)cc1 (stereo not shown),-1.35%
7,CC(=O)Nc1ccc(C(=O)NN2C(=O)c3ccccc3C2=O)cc1,7.29%
8,Cc1onc(-c2ccccc2Cl)c1C(=O)Nc1ccc(-c2nnc3n2CCCCC3)cc1,-4.31%
9,CCCOc1ccc(CN(CCO)CCO)cc1[N+](=O)[O-].Cl,-54.2%
10,CCC(=O)c1ccc(N2CCN(C(=O)COc3ccccc3F)CC2)c(F)c1,-50.9%
11,O=C(O)C(=O)O.c1ccc(COc2ccc(OCCCCN3CCCCC3)cc2)cc1,-70.5%
12,CC(=O)N1N=C(c2ccc(NS(=O)(=O)c3ccccc3)cc2)CC1c1ccco1 (stereo not shown),-12.2%
13,Cc1ccc(S(=O)(=O)NNC(=O)C2CCN(Cc3ccccc3)CC2)cc1,-15.4%
14,O=C(CSc1nc2ccc([N+](=O)[O-])cc2s1)NC1CCS(=O)(=O)C1 (stereo not shown),-5.62%
15,CC(=O)c1ccccc1C(=O)N(C)C1CCCN(Cc2ccccc2F)C1 (stereo not shown),15.2%
16,CCCCN1Cc2c(nc3cc(-c4ccccc4)[nH]n3c2=O)C1=O,6.51%
17,C/C(CCc1ccc2c(c1)OCO2)=N\NC(=O)c1ccccc1,9.96%
18,Cc1ccc(S(=O)(=O)NCCCNc2ccc([N+](=O)[O-])cc2)cc1,-65.2%
19,COc1ccc(NC(=O)c2cc(Cl)ccc2NC(=O)c2ccco2)c(OC)c1,-85.2%
20,O=C1c2cccc3c([N+](=O)[O-])ccc(c23)C(=O)N1c1ccc(Cl)cn1,0.201%
21,O=C(CNC(=O)c1ccc(Cl)cc1)c1ccccc1,-9.6%
22,CC(C)CN1CCN(Cc2cccc3c2OCO3)CC1CCO (stereo not shown),-1.45%

row,SMILES,"hERG current change (%, negative = inhibition) at 10uM"
1,O=C(CN1CCN(Cc2ccccc2)CC1)Nc1ccc([N+](=O)[O-])cc1C(=O)Nc1ccccc1F,-77.5%
2,COc1ccc(CN(CCO)CCO)cc1[N+](=O)[O-].Cl,3.54%
3,Cc1ccccc1S(=O)(=O)Cc1ccc(C(=O)N2CCN(c3ccc(F)cc3)CC2)o1,-64.3%
4,O=C(NCCc1nccs1)C1CCC(=O)N(CCc2ccc(Cl)cc2)C1 (stereo not shown),-31.6%
5,O=C1COc2ccc(C(=O)COC(=O)Cc3ccccc3)cc2N1,-13%
6,O=C(O)CC1Sc2ccccc2NC1=O (stereo not shown),-13.4%
7,COc1ccc(/C=C/C(=O)c2ccc3c4c(cccc24)CC3)cc1OC,20.8%
8,O=C(CSc1nnc(Cc2cccs2)n1-c1ccccc1)NC1CCCCC1,-62.5%
9,Cc1ccc(-c2nnc(OCC3CCCO3)c3ccccc23)cc1 (stereo not shown),-65.2%
10,COC(=O)c1sc2ncn(-n3c(C)ccc3C)c(=O)c2c1C,19.7%
11,Cc1ccc(C)c(N2CCN(C(=O)c3ccc(N4CCOCC4)c([N+](=O)[O-])c3)CC2)c1,-21.2%
12,COc1ccc(-c2oc3ncnc(NCCCO)c3c2-c2ccc(OC)cc2)cc1,4.27%
13,COc1cccc(C2CC(c3ccc(Br)cc3)=NN2C(=O)c2ccncc2)c1OC (stereo not shown),-29.7%
14,COC(=O)CN(C#N)c1nc(NCc2ccccc2)nc(OC)n1,-1.33%
15,COc1ccc(CCNC(=O)C2CC2)cc1,0.64%
16,CCOC(=O)N1CCN(C(=O)Cn2ccc3c(OC)cccc3c2=O)CC1,6.78%
17,O=C(NNC(=O)C1CC=CCC1C(=O)O)c1cccs1 (stereo not shown),16.2%
18,CNC(=O)c1cc2cc(Br)ccc2s1,10.1%
19,CC(NC(=O)c1ccc(C#N)cc1)C1CC2CCC1C2 (stereo not shown),-58.8%
